# CR mimetic SO = yeast age-related superoxide inhibition as caloric restriction mimetic; superoxide response (% of plate mean), % at 10 µM; hit rate 0.18% among 330,000; S. cerevisiae aged cells, superoxide DHE fluorescence; hits give low values; AID 2690;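 active = superoxide response under a set limit, about three screen SD below normal, cut at about 65% in these data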;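 also: yeast aged for seven days with compound at 30 °C before DHE staining; 100% = average MFI of all compound-treated wells on the plate with controls excluded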
# MEX-5 binding = C. elegans MEX-5 TCR-2 RNA binding activity | AID 1832 | MEX-5/FITC-TCR2 RNA binding, fluorescence polarization; hits give low values | hit rate 0.38% among 300,000 | Q9XUB2 | activity score (negative = inhibition of binding), % at 10 µM;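 active = inhibition past about -25% in most replicates, and total fluorescence under double the plate's negative control median, limit read from the data; inconclusive = replicates evenly split on the limit, or fluorescence at least double controls; inactive = too little inhibition in most replicates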;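 also: 0% = DMSO and -100% = 5 µM competing unlabeled TCR2 RNA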
# LANA-H2B inh = blocks KSHV LANA binding to histone H2A/H2B | cell-free LANA-H2A/H2B peptide, fluorescence polarization | AID 2629 | Q9QR71 | hit rate 0.6% among 320,000 | inhibition, % (concentration not given with the values); in the data active = inhibition mostly above about 10%, no sharp cut-off; inactive = mostly below about 6.7%
# BCLXL inh = blocks human Bcl-xL binding to Bim BH3 peptide | Q07817 | hit rate 0.7% among 320,000 | GST-Bcl-xL / FITC-Bim BH3 peptide fluorescence polarization | inhibition, % at 10.9 µM;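 active = inhibition above the mean of all tested compounds plus 3 SD, cutoff set per campaign, cut at about 30% in these data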;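 also: 0% = DMSO wells and 100% = unlabeled Bim-BH3 peptide competitor; inhibitors lower millipolarization by displacing the labeled peptide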
# GLD-1 TGE inh = GLD-1-TGE RNA interaction inhibition (C. elegans); inhibition, % at 5.96 µM; AID 2280; purified GLD-1 + fluorescein TGE RNA, fluorescence polarization; Q17339; hit rate 0.44% among 320,000;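 active = percent inhibition above a per-plate cutoff, the plate mean of test compounds plus 3 SD, cut at about 30% in these data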;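 also: 0% = DMSO wells with GLD-1 and probe and 100% = wells lacking GLD-1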
# Target sequence (Q17339 whole entry, looked up): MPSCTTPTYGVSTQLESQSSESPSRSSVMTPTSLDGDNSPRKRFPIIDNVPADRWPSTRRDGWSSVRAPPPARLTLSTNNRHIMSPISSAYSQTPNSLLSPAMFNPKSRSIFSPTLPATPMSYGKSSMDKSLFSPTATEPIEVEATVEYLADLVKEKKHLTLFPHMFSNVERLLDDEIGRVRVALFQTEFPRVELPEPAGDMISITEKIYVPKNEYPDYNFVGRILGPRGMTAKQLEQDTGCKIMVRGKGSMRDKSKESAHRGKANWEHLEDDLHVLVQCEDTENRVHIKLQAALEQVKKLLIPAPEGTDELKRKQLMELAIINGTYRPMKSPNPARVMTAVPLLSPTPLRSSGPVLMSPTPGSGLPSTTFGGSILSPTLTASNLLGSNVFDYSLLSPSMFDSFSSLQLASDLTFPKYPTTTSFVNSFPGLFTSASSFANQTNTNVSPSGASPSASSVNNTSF
# MCL1 BIM primary = inhibitors of human MCL1 binding to BIM-BH3 peptide | Q07820 | GST-MCL1 / FITC-Bim-BH3 fluorescence polarization | inhibition, % at 10.9 µM | hit rate 0.68% among 320,000 | AID 2057;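 active = inhibition above the mean inhibition of all tested compounds plus 3 SD, set per campaign, cut at about 40% in these data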;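 also: 0% = DMSO wells and 100% = unlabeled Bim-BH3 peptide control; higher means more loss of mP so more displacement of Bim peptide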
# Bcl-xL conf = Bcl-xL (human) inhibition, MCL1 counter-screen confirmation; shares compounds with MCL1 BIM primary; GST-Bcl-xL / FITC-Bim BH3 peptide FP binding; inhibition, % at 10.9 µM; hit rate 54% among 1,700;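 active = inhibition above a cutoff equal to the mean inhibition of all tested compounds plus 3 SD, cut at about 30% in these data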;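 also: 0% = DMSO wells and 100% = unlabeled Bim BH3 control peptide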
# MCL1 inh confirm = MCL1-BIM-BH3 interaction inhibition, confirmation; inhibition, % at 10.9 µM; AID 2168; hit rate 61% among 1,700; GST-MCL1 / FITC-Bim-BH3 fluorescence polarization; shares compounds with MCL1 BIM primary;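 active = inhibition above the average of all tested compounds plus 3 SD, cut at about 40% in these data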;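 also: 0% = DMSO wells and 100% = unlabeled Bim-BH3 control peptide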
# * marks the source's active call; other numbers are inactive results; ? = inconclusive; . = no result shown; + = active, no number. An excerpt weighted towards active compounds, which were near 1.9% of everything screened.
SMILES,CR mimetic SO,MEX-5 binding,LANA-H2B inh,BCLXL inh,GLD-1 TGE inh,MCL1 BIM primary,Bcl-xL conf,MCL1 inh confirm
COc1ccc(CCNc2c(N)n(Cc3ccccc3)c(=O)[nH]c2=O)cc1OC,101.7,-19.2,6.3,70.9*,78.6*,96.1*,74.3*,84.7*
Nc1ccccc1C(=O)Nc1cccc2ccccc12,101.7,1.7,-3.6,.,.,.,.,.
CCCCC(C(=O)NC1CCCC1)N(C(=O)c1snc(C(N)=O)c1N)c1ccc(F)cc1 (stereo unspecified),110.0,0.6,0.8,0.5,9.6,2.3,.,.
C=CCSc1nnc(NC(=O)CCN2C(=O)C3CC=CCC3C2=O)s1 (stereo unspecified),74.1,.,4.3,84.6*,76.7*,+,2.8,-4.9
Nc1ncnc2oc(-c3ccco3)c(-c3ccco3)c12,90.5,-18.3,1.3,36.2*,8.2,95.1*,40.0*,93.1*
O=C(NCCc1ccccc1)c1ccc2nc(-c3ccco3)c(-c3ccco3)nc2c1,93.3,-0.6,-2.2,28.9,8.2,40.0*,42.5*,75.0*
CCOC(=O)c1ccc2c(c1)N(C)C(=O)c1ccccc1S2,104.0,0.9,3.6,-17.0,-9.6,-20.6,.,.
Nc1c(NCc2ccccc2F)c(=O)[nH]c(=O)n1Cc1ccccc1,107.0,-8.5,7.3,86.5*,93.1*,97.2*,23.0,29.3
CCOc1ncccc1C(=O)Nc1cccc(S(=O)(=O)N2CCOCC2)c1,105.1,.,0.4,.,3.5,.,.,.
CN(C)CCN(C)Cc1c2ccccc2c(CN(C)CCN(C)C)c2ccccc12,100.0,-64.1*,6.6,172.2*,123.4*,189.5*,77.0*,101.6*
O=C1/C(=C/c2ccco2)SC(=S)N1C1CCS(=O)(=O)C1 (stereo unspecified),102.2,-1.3,4.5,29.8,18.1,67.3*,13.9,18.4
COC1CCN(Cc2c(C(=O)N3CCN(C4CCCCC4)CC3)nc3ccccn23)CC1,82.1,-4.0,-0.5,43.3*,24.5,49.4*,15.9,14.6
O=C(COc1ccc(Cl)cc1Cl)N(C1CCCCC1)C1CCS(=O)(=O)C1 (stereo unspecified),86.0,.,-1.6,3.4,3.4,-1.0,.,.
O=C1/C(=C2\C(=O)N(Cc3ccc(F)cc3)c3ccccc32)SC(=S)N1CCS(=O)(=O)O,116.9,-10.3,-6.8,20.9,-4.2,42.6*,23.4,39.0
COc1ccc(-n2ccnc2SCC(=O)NO)cc1,114.5,0.7,-4.9,-2.6,7.5,5.6,.,.
COc1cccc(/C=C/C(=O)OCC(=O)c2c(N)n(C)c(=O)n(C)c2=O)c1,95.5,.,2.2,2.5,-1.3,4.2,.,.
Cc1ccc(-c2nn(-c3ccccc3)cc2/C=C2\SC(=S)N(CC(=O)O)C2=O)cc1,96.2,1.1,-1.3,8.3,-3.7,70.1*,15.9,9.6
Cc1nc2c([nH]1)C1(CCN(Cc3ccccc3)CC1)C(C#N)=C(N)O2,100.8,.,8.7,163.5*,93.1*,+,32.1*,46.3*
COc1ccc2c3c(cccc13)C(=O)N(O)C2=O,83.3,-0.8,-2.3,68.9*,27.6,69.2*,67.0*,77.0*
COc1cc2oc(=O)ccc2cc1-c1c(OC)ccc2ccc(=O)oc12,118.2,.,.,.,0.3,.,.,.
COc1cccc(N2CCN(C(=O)CC(NC(=O)c3ccccc3)c3ccccc3)CC2)c1 (stereo unspecified),96.4,.,-14.5,-0.8,3.2,-1.5,.,.
CC(C)NC(=O)CN1C(=O)c2ccccc2S1(=O)=O,104.0,0.4,1.3,5.5,5.7,+,6.4,-3.1
O=C(O)c1cccc(-n2cccc2/C=C/[N+](=O)[O-])c1,123.7,-35.6*,2.8,43.8*,19.5,71.7*,41.1*,57.5*

# High-throughput results: PubChem, several laboratories
